CYP2C9 inh: blocks human cytochrome P450 2C9. actives 20% (n = 96,000). P11712. CYP2C9 Supersomes, luciferin-H conversion, luminescence. inhibition, % at 5 µM;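 active = blocking of liver enzyme CYP2C9 beyond about 50% at 5 µM, limit read from the data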
Target sequence (P11712 whole entry, looked up): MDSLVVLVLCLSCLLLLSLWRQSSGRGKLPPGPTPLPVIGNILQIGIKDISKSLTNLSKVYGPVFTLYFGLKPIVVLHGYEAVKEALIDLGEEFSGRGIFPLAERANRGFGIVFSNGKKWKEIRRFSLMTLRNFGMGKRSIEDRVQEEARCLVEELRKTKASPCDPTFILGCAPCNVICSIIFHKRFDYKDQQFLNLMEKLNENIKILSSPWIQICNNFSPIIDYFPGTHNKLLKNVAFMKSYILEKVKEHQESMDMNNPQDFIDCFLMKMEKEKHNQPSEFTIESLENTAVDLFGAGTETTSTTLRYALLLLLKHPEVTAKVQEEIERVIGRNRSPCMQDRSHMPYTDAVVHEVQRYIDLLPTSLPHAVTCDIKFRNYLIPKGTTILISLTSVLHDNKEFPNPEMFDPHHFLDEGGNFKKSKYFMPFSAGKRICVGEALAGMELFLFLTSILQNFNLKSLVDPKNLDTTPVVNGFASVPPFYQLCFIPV
sEH inh: inhibitors of human soluble epoxide hydrolase; P34913; recombinant human sEH enzymatic activity assay; inhibition, % at 2 µM; actives 0.34% (n = 91,000); AID 707; in the data active = inhibition above about 80%
CYP2C19 act: cytochrome P450 2C19 (human) activation; P33261; recombinant CYP2C19, luciferin-H EGE luminescence; active compounds read high; 0 = fully inhibited enzyme, 1 = untreated enzyme; activation factor at 5 µM; 96,000 tested, under 10 active; AID 1025;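 active = activation factor of at least 2 at 5 µM in the primary screen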
CYP2C9 activ: activators of human CYP2C9; P11712; recombinant CYP2C9, luciferin-H conversion, luminescence; active compounds read high; factor 1 = untreated enzyme, 0 = blocked; activation factor at 5 µM; actives 1.4% (n = 96,000); AID 1024;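 active = activation factor of 2 or more for CYP2C9 at a 5 µM dose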
sEH act: activators of human soluble epoxide hydrolase; purified human sEH enzymatic activity, activator screen; AID 717; activation, % at 2 µM; actives 0.04% (n = 91,000); in the data active = activation above about 37%
CYP2C19 inhib: blocks human cytochrome P450 2C19; P33261; CYP2C19 Supersomes, luciferin-H EGE luminescence, 30 min; inhibition, % at 5 µM; actives 21% (n = 96,000); AID 778;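 active = CYP2C19 inhibition above a set limit at 5 µM in the primary screen, cut at about 50% in these data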
Numbers stand for hits; n = inactive; x = no result shown. Rows were chosen to be rich in hits. Some 27% of all compounds tested hit in one or more screens of this group.

SMILES	CYP2C9 inh	sEH inh	CYP2C19 act	CYP2C9 activ	sEH act	CYP2C19 inhib
Cc1cc2nn(-c3cccc4ccccc34)nc2cc1N	58	n	n	n	n	n
O=C(Nc1cccc(NC(=O)c2ccccc2[N+](=O)[O-])n1)c1ccccc1[N+](=O)[O-]	n	n	n	n	n	n
CCOc1ccc(CCNC(=O)C2CC(=O)N(C3CCCC3)C2)cc1OCC (stereo unspecified)	n	n	n	n	n	n
CCOc1ccc(CCNC(=O)CN2CCN(Cc3ccccc3F)C2=O)cc1OCC	n	n	n	n	n	n
Cc1cc(C)c2nc(SCC(=O)Nc3ccc(S(=O)(=O)N4CCCC4)cc3)c(C)cc2c1	88.0	n	n	n	n	n
Cc1csc(NC(=O)CCCSc2nc3ccccc3s2)n1	52	n	n	n	n	88
O=C(Cn1cnc2ccccc2c1=O)Nc1ccc(-c2nnc3n2CCCCC3)cc1	n	x	n	n	x	n
COc1ccc(N2C(=O)CC(N3CCC(O)(c4ccc(Br)cc4)CC3)C2=O)cc1 (stereo unspecified)	n	n	n	n	n	n
CCOC(=O)C1=C(C)N(C)C(=O)NC1c1cccc(O)c1 (stereo unspecified)	n	n	n	n	n	n
NC(=O)CSc1nnc(-c2cccnc2)n1Cc1ccccc1	x	n	x	x	n	x
COc1ccc(C(=O)N2CCN(S(=O)(=O)c3cc(Cl)ccc3OC)CC2)cc1	n	n	n	n	n	67.2
CCn1c(=O)cc(SCC(=O)Nc2cccnc2)c2ccccc21	n	n	n	2.4	n	n
O=C(c1ccc(Cl)cc1)c1cnc(Nc2ccccc2Cl)s1	n	n	n	n	n	n
CCCC(=O)Nc1nc(C)c(-c2csc(Nc3cc(OC)ccc3OC)n2)s1	78	n	n	n	n	n
O=C(O)c1cc2nc(C3CC3)cc(C(F)(F)F)n2n1	n	n	n	n	n	n
CCOc1ccc(NC(=O)CSc2nnc(Cn3cnc4ccccc43)n2C)cc1	x	n	x	x	n	x
COc1ccc(S(=O)NC2CCCCC2)c(OC)c1C (stereo unspecified)	n	n	n	n	n	n
CN(C)S(=O)(=O)Oc1ccsc1C(=O)Nc1cccc(Cl)c1Cl	72	n	n	n	n	84
CCN(CC)S(=O)(=O)c1ccc(C(=O)OCC(=O)N2CCN(C(=O)c3ccco3)CC2)cc1	96	x	n	n	x	n
CCN(CC)C(=O)CSc1nc2cccnc2n1-c1ccccc1OC	n	n	n	n	n	n
COC(=O)C(Cc1ccc(OC(=O)c2ccc(C)cc2)cc1)N1Cc2ccccc2C1=O (stereo unspecified)	50	n	n	n	n	n
COc1ccccc1N1CCN(C(=O)C2CCN(S(=O)(=O)c3ccc(Cl)cc3)CC2)CC1	n	n	n	n	n	n
COC(=O)c1nn(-c2c(C)n(C)n(-c3ccccc3)c2=O)cc1O	n	n	n	n	n	n
CCCC(C)C(=O)Nc1ccc(C(N)=O)cc1 (stereo unspecified)	n	n	n	n	n	n
C=CCn1c(SCC(=O)NCCc2ccccc2)nnc1C(C)NC(=O)c1cccs1 (stereo unspecified)	x	n	x	x	n	x
SMILES	CYP2C9 inh	sEH inh	CYP2C19 act	CYP2C9 activ	sEH act	CYP2C19 inhib
COc1ccc(-c2nnc3ccc(SCC(=O)N4CCCCC4)nn23)cc1OC	n	x	n	n	x	n
COCCN1C(=O)c2ccc(C(=O)Nc3nccs3)cc2C1=O	n	n	n	n	n	n
CCCCOc1ccc(Cl)cc1CSc1nnc(CC)n1N	63.8	n	n	n	n	53.5
CCc1cccc(OCC(=O)Nc2ccc(S(=O)(=O)Nc3onc(C)c3C)cc2)c1	80	x	n	n	x	n
COc1ccc(C)cc1NC(=O)COC(=O)C1CC1	n	n	n	n	n	n
CC1CN(c2nc3ccccc3nc2C(C#N)C(=O)NCc2ccc3c(c2)OCO3)CC(C)O1 (stereo unspecified)	n	n	n	n	n	n
Cc1nn(C(=O)c2cc3sccc3[nH]2)c(C)c1C	n	n	n	n	n	n
Cc1nc(N2CCN(C(=O)c3ccc(Cl)cc3)CC2)c(C#N)c2c1COC(C)(C)C2	50	n	n	n	n	83
CCOC(=O)CSc1nc2ccccc2n1C(=O)OCC	n	n	n	n	n	n
CCOc1ccc(NC(=O)C2CC(=O)N(CC)C(=Nc3ccc4c(c3)OCO4)S2)cc1 (stereo unspecified)	n	n	n	n	n	n
COc1ccccc1C/C(N)=N/OC(=O)COc1ccc(C)cc1C	x	n	x	x	n	x
O=C(CSc1nnc(Cn2c(=O)sc3ccccc32)n1CCc1ccccc1)N1CCOCC1	n	n	n	n	n	n
CC(=O)c1ccc(NC(=O)C2(c3ccccc3)CCOCC2)cc1	50	n	n	n	n	n
CC1CCCCN1CC(=O)Nc1sc2c(c1C#N)CCC2 (stereo unspecified)	61.1	n	n	n	n	50.9
COc1ccc(C)cc1S(=O)(=O)N(CC(=O)NCc1ccc(Cl)cc1)Cc1ccccc1	89.4	n	n	n	n	72.1
Clc1cccc(-c2nnc(SC/C=C/c3ccccc3)n2Cc2ccco2)c1	67.4	n	n	n	n	64.7
COc1ccc(CCNC(=O)c2cccnc2)cc1	n	n	n	n	n	n
CC(C)c1ccccc1OCCCCCNCCO	n	n	n	n	n	59
O=C(CSc1nc2ccccc2c(=O)n1-c1ccccc1)N1CCCC1	51.0	n	n	n	n	n
O=C(CSc1nnc(-c2ccc(S(=O)(=O)N3CCCC3)cc2)n1CC1CCCO1)NC1CC1 (stereo unspecified)	n	n	n	n	n	n
CC(C)c1cc(C(=O)O)n(-c2ccccc2)n1	n	n	n	n	n	n
NS(=O)(=O)c1ccc(CCNC(=O)C2Cc3ccccc3CN2C(=O)c2ccco2)cc1 (stereo unspecified)	n	n	n	n	n	n
CC(=O)Nc1ccc2c(c1)C(=O)N(c1ccc(C)cc1)C2=O	n	n	n	n	n	n
O=C(NNC(=O)c1cc(-c2ccc(Cl)c(Cl)c2)nc2ccccc12)Nc1ccccc1	n	n	n	n	n	n
COc1cc(C(=O)OCC(=O)Nc2c(F)c(F)c(F)c(F)c2F)cc(OC)c1OC	n	n	n	n	n	78.2
SMILES	CYP2C9 inh	sEH inh	CYP2C19 act	CYP2C9 activ	sEH act	CYP2C19 inhib
CC(=O)C1=C(C)NC(SCC(=O)c2ccccc2)=C(C#N)C1CC(C)C (stereo unspecified)	59	n	n	n	n	n
CCn1nc(C)c(/C=N/NC(=O)c2ccc3c(c2)c(C)c(C)n3Cc2ccccc2)c1C	89	n	n	n	n	86
CC1Cc2nc(SCC(=O)Nc3ccc4c(c3)OCCO4)n(C)c(=O)c2S1 (stereo unspecified)	52	n	n	n	n	n
CCN(CC)C(=O)CSc1nnc(-c2cc(OC)cc(OC)c2)o1	n	n	n	n	n	n
Cc1ccc(OC(C)C(=O)N2CCCc3ccccc32)cc1 (stereo unspecified)	n	n	n	n	n	54
Cc1ccccc1Cn1cc(NC(=O)COc2ccccc2)cn1	n	n	n	n	n	n
CCOC(=O)c1ccc(CC(=O)c2ccc(O)cc2O)o1	n	n	n	n	n	n
